In PubChem BioAssay AID1159580 (chemical genetic matrix, 2015):
Several values for one entry are separate records, joined by “and”; a condition that tells them apart may be missing. Identical values can stand only once. The campaign covered roughly 5,500 compounds. About 2,000 (36%) were called active. Roughly 18% stayed inconclusive and do not appear here. Rule as the data show it: active = normalized growth mostly below about 0.91 (no sharp cut-off); inconclusive = no clear call, values can overlap the other calls; inactive = mostly above about 0.92. The list shows a part of the results.

Assay: chemical genetic growth profiling, strain panel (AID 1159580);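 also: tested at 20 µM; growth read once vehicle control cultures reached saturation at 30 °C; 1 = growth at the plate median or of vehicle wells; lower values mean less growth of the strain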
Conditions: S. cerevisiae deletion strains, growth OD

Measured: normalized growth

CC1(C)S[C@@H]2[C@H](NC(=O)C(C(=O)O)c3ccccc3)C(=O)N2[C@H]1C(=O)O (stereo partly drawn)
inactive: locus YAL021C, strain ccr4, hits give low values 0.979 | locus YAL026C, strain drs2, hits give low values 0.979 | locus YAL030W, strain snc1, hits give low values 0.985 | locus YBL061C, strain skt5, hits give low values 0.959 | locus YBR009C, strain hhf1, hits give low values 0.934 | locus YBR021W, strain FUR4, hits give low values 0.998 | locus YBR023C, strain chs3, hits give low values 0.966 | locus YBR171W, strain sec66, hits give low values 0.948 | locus YBR229C, strain ROT2, hits give low values 0.987 | locus YBR231C, strain swc5, hits give low values 1 | locus YBR279W, strain paf1, hits give low values 0.985 | locus YCL011C, strain gbp2, hits give low values 0.933 | locus YCL016C, strain dcc1, hits give low values 0.938 | locus YCL029C, strain bik1, hits give low values 0.99 | locus YCL061C, strain MRC1, hits give low values 0.976 | locus YCL069W, strain vba3, hits give low values 0.985 | locus YCR088W, strain abp1, hits give low values 0.996 | locus YDL005C, strain med2, hits give low values 0.999 | locus YDL035C, strain GPR1, hits give low values 1.02 | locus YDL040C, strain nat1, hits give low values 0.997 | locus YDL074C, strain BRE1, hits give low values 0.995 | locus YDL101C, strain DUN1, hits give low values 0.982 | locus YDL134C, strain PPH21, hits give low values 0.999 | locus YDL185W, strain tfp1, hits give low values 0.982 | locus YDL192W, strain arf1, hits give low values 0.98 | locus YDR001C, strain nth1, hits give low values 0.98 | locus YDR069C, strain doa4, hits give low values 0.978 | locus YDR101C, strain arx1, hits give low values 0.994 | locus YDR137W, strain rgp1, hits give low values 0.944 | locus YDR159W, strain sac3, hits give low values 1.01 | locus YDR162C, strain NBP2, hits give low values 1.01 | locus YDR195W, strain ref2 0.987 | locus YDR297W, strain sur2, hits give low values 0.969 | locus YDR318W, strain mcm21, hits give low values 0.99 | locus YDR334W, strain swr1, hits give low values 0.926 | locus YDR335W, strain msn5, hits give low values 0.978 | locus YDR388W, hits give low values 0.995 | locus YDR392W, strain spt3, hits give low values 0.895 | locus YDR502C, strain sam2, hits give low values 0.995 | locus YEL003W, strain gim4, hits give low values 0.99 | locus YEL037C, strain rad23, hits give low values 0.977 | locus YEL061C, strain CIN8 (second series), hits give low values 0.989 | locus YEL061C, strain CIN8, hits give low values 1 | locus YER015W, strain faa2, hits give low values 0.986 | locus YER016W, strain bim1, hits give low values 0.962 | locus YER110C, hits give low values 0.979 | locus YER111C, strain swi4, hits give low values 0.979 | locus YER155C, strain BEM2 (second series), hits give low values 1.03 | locus YER155C, strain BEM2, hits give low values 0.991 | locus YER167W, strain BCK2, hits give low values 0.993 | locus YFR010W, strain ubp6, hits give low values 0.962 | locus YGL078C, strain dbp3, hits give low values 0.993 | locus YGL086W, strain mad1, hits give low values 0.989 | locus YGL167C, strain pmr1, hits give low values 0.96 | locus YGL173C, strain kem1, hits give low values 0.96 | locus YGL227W, strain vid30, hits give low values 0.985 | locus YGL240W, strain doc1, hits give low values 1.01 | locus YGL248W, strain PDE1, hits give low values 0.982 | locus YGL253W, strain hxk2, hits give low values 0.982 | locus YGR135W, strain pre9, hits give low values 0.988 | locus YGR252W, strain gcn5, hits give low values 0.981 | locus YHR013C, strain ard1, hits give low values 0.949 | locus YHR027C, strain rpn1, hits give low values 0.945 | locus YHR030C, strain SLT2, hits give low values 0.991 and 1.01 | locus YHR079C, strain IRE1 (second series), hits give low values 0.989 | locus YHR079C, strain IRE1, hits give low values 1.02 | locus YHR094C, strain hxt1, hits give low values 0.984 | locus YHR129C, strain ARP1, hits give low values 0.99 | locus YHR142W, strain chs7, hits give low values 0.934 | locus YHR200W, strain rpn10, hits give low values 0.985 | locus YIL066C, strain RNR3, hits give low values 1.01 | locus YIL073C, strain SPO22, hits give low values 1.03 | locus YIL125W, strain kgd1, hits give low values 0.984 | locus YIR030C, strain dcg1, hits give low values 0.987 | locus YJL092W, strain hpr5, hits give low values 0.968 | locus YJL095W, strain BCK1 (second series), hits give low values 0.975 | locus YJL095W, strain BCK1, hits give low values 0.978 and 1 | locus YJL115W, strain asf1, hits give low values 0.952 | locus YJL129C, strain trk1, hits give low values 0.944 | locus YJL134W, strain LCB3, hits give low values 0.992 | locus YJL154C, strain vps35, hits give low values 0.982 | locus YJL164C, strain tpk1, hits give low values 0.962 | locus YJL166W, strain qcr8, hits give low values 0.977 | locus YJL168C, strain set2, hits give low values 0.984 | locus YJL187C, strain SWE1 (second series), hits give low values 0.988 | locus YJL187C, strain SWE1, hits give low values 0.979 | locus YJR043C, strain POL32, hits give low values 1.01 | locus YJR066W, strain TOR1, hits give low values 0.992
